G9a block: inhibitors of human histone lysine methyltransferase G9a. G9a H3K9 monomethylation, AlphaScreen, 2 h. 350,000 compounds, 8.8% hits. Q96KQ7. Potency, µM (doses to about 102 µM), for inactives: top-dose activity, negative = inhibition, hits mostly inhibitors; also: % is scaled to controls: 0 for no effect and ±100 for the full control effect; nearly all actives have a fitted effect of over 75% in size
Target sequence (Q96KQ7 913-1193 limits assumed): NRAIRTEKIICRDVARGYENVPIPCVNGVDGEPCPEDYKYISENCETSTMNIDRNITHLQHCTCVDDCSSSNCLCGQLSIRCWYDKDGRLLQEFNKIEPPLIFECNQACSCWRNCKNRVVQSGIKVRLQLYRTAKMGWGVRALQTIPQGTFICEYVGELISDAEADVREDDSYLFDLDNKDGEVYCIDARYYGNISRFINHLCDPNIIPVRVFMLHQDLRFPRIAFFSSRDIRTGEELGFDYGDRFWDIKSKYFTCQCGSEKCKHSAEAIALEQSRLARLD
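Quantitative HTS format: methyltransferase activity on a biotin-tagged H3K9 peptide is measured by AlphaScreen, using a rabbit anti-monomethyl-H3K9 antibody with streptavidin donor and anti-IgG acceptor beads. Final levels are 20 nM enzyme, 500 nM peptide, 20 uM SAM; 2 h RT.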
L3MBTL1 inh: L3MBTL1 (human) inhibition; Potency, µM (series often up to 57.1 µM), for the others: at the highest dose activity, negative = inhibition, actives largely listed as inhibitors; AlphaScreen L3MBTL1–H3K9me1 peptide binding; AID 485360; Q9Y468; 230,000 compounds, 0.66% hits; also: % is scaled to controls: 0 for no effect and ±100 for the full control effect; nearly all actives have a fitted effect of over 60% in size
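First, the protein-peptide complex forms for 30 min at room temperature (L3MBTL1 50 nM, biotinylated H3K9me1 peptide 75 nM). Next, compounds are pin-transferred and incubated 30 min. Finally, AlphaScreen beads are added and read after 30 min.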
HP1b binding inh: blocks HP1-beta chromodomain binding to methylated histone tails; AlphaScreen HP1-beta / biotin-H3K9me3 peptide binding; Potency, µM (highest dose often 114 µM), without a hit: top-dose activity change, negative = inhibition, usual class: inhibitors; 390,000 compounds, 0.56% hits; also: nearly all actives have a fitted effect of over 70% in size
Target sequence (P83916 whole entry, looked up): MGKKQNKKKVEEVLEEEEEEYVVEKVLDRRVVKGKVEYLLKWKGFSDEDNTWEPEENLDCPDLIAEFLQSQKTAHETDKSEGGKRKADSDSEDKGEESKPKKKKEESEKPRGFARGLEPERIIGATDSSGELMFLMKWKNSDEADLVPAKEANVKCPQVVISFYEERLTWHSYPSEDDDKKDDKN
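HP1-beta protein (50 nM final) preincubated 30 min at room temperature with biotinylated H3(1-18)K9me3 peptide (50 nM) in PBS pH 7.4, 0.01% Tween-20, then compound added for 30 min. AlphaScreen streptavidin donor/nickel chelate acceptor beads (10 ug/mL final), 30 min dark, luminescence read.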
JMJD2A Tudor inh: JMJD2A Tudor domain (human) inhibition; 390,000 compounds, 4.4% hits; O75164; Potency, µM (titrated, usually from 114 µM), inactives show at the highest dose activity change, negative = inhibition, actives largely listed as inhibitors; AlphaScreen JMJD2A-Tudor / H3K4me3 peptide binding; AID 504339; also: % is scaled to controls: 0 for no effect and ±100 for the full control effect; nearly all actives have a fitted effect of over 50% in size
Sfp inh: Sfp phosphopantetheinyl transferase inhibition; Q9F4F7; Biochemical Sfp PPTase activity, qHTS; Potency, µM, for inactives: largest response in the series, negative = inhibition, hits mostly inhibitors; 310,000 compounds, 3.5% hits; AID 1490;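 also: the enzyme is Sfp with the accession as filed and its product quenches rhodamine fluorescence; 0% = enzyme reaction without inhibitor and -100% = no enzyme wells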
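After 15 min at room temperature with compound, 15 nM Sfp received 5 uM rhodamine-CoA plus 12.5 uM BHQ-2-ybbR (50 mM Hepes pH 7.6, 10 mM MgCl2). Rate came from the fluorescence difference over 30 min, ex 525/em 598 nm.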
BAZ2B inh: blocks human BAZ2B; AlphaScreen BAZ2B-H3K14Ac peptide displacement; Potency, µM (highest dose often 114 µM), inactives show at the highest dose activity change, negative = inhibition, usual class: inhibitors; Q9UIF8; 360,000 compounds, 4.4% hits; also: % is scaled to controls: 0 for no effect and ±100 for the full control effect; nearly all actives have a fitted effect of over 60% in size
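Multi-concentration screen (max 110 uM) measuring displacement of acetylated histone H3 peptide from BAZ2B by AlphaScreen, using 50 nM protein, 50 nM peptide and 10 ug/mL streptavidin donor plus Ni-chelate acceptor beads.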
An asterisk follows results filed as active; u = inconclusive; x = not tested or not shown; ! = repeats disagree; [ ] = dose if it differs, or a comment. Compounds with a hit are over-represented: about 12% of the library has one in this group of screens. Calls follow the shape of the dose curve; as a rule, active = well fitted curve in the direction sought with a large enough effect; inconclusive = small, poorly fitted or top-dose-only effect, or another doubt; inactive = no such curve, though single readings can be large; an effect the other way counts as inactive or inconclusive. Potency is read from the fitted curve at half-maximal effect.

SMILES | G9a block | L3MBTL1 inh | HP1b binding inh | JMJD2A Tudor inh | Sfp inh | BAZ2B inh
O=C(NC1CN2CCC1CC2)c1ccc(-c2ccc([N+](=O)[O-])cc2)o1 (stereo unspecified) | u | -11.3% | -1.8% | -27.2% | 56.2µM* | -29.8%
CC(C)C[C@H]1C(=O)N2CCC[C@H]2[C@]2(O)O[C@](NC(=O)[C@@H]3C=C4c5cccc6[nH]cc(c56)C[C@H]4N(C)C3)(C(C)C)C(=O)N12 | 6.31µM* | -23.4% | -14.4% | 50.1µM* | x | -33.9%
O=P(C(Cl)Cl)(N1CCOCC1)N1CCOCC1 | -2.7% | x | -21.6% | -8.5% | 20.1% | 4.2%
CCOC(=O)COc1ccc(/C=C2\C(=O)NC(=S)N(c3ccc(OC)cc3)C2=O)cc1OC | u | x | 11.0% | 35.5µM* | 44.7µM* | u
COc1cc(/C=C2\C(=O)NC(=O)N(c3ccccc3)C2=O)cc(OC)c1OC | u | x | 17.7% | -24.7% | u | -36.7%
COc1ccc2cc1Oc1ccc(cc1)C[C@H]1c3cc(c(OC)cc3CCN1C)Oc1c(OC)c(OC)cc3c1[C@H](C2)N(C)CC3 | -36.8%[59 µM] | x | -21.9% | 50.1µM* | -1.3% | -31.8%
COCCCn1c(N)c(C(=O)NCc2ccco2)c2nc3ccccc3nc21 | x | -7.4% | 100.6% | 44.8% | 22.4µM* | -34.3%
CCOc1ccc(NC(=O)CN(c2ccc(Cl)cc2C)S(=O)(=O)c2ccccc2)cc1 | -41.6%[59 µM] | x | 20.1% | -11.9% | x | u
CCCCN1C(=O)/C(=C/c2ccc(N(C)C)cc2)C(=O)N(Cc2ccco2)C1=O | -3.7%[12.7 µM] | u | -16.5% | u | -17.6% | u
C/C(=N\N(C)c1ccccc1)c1c(O)[nH]c(=O)[nH]c1=O | 50.1µM* | -0.2% | 21.4% | -6.8% | 7.2% | -3.3%
CON(C)C(=O)Nc1ccc(Br)cc1 | x | x | x | x | 7.9% | x
CCOC(=O)c1ccc(N2C(=O)c3n[nH]c(-c4cccs4)c3C2c2ccc(OC)cc2OC)cc1 (stereo unspecified) | -2.1%[59 µM] | x | 2.5% | u | x | x
Cc1ccc2c(c1)CC1(CN2C)C(=O)NC(=O)N(CCc2ccccc2)C1=O (stereo unspecified) | 7.94µM* | x | 47.3% | 2.1% | -26.7% | -3.9%
C[C@H](CCC(=O)O)C[C@H](C)C[C@H](C)C(=O)/C=C(\O)[C@H](C)C[C@H](C)C/C=C/[C@@H](C)[C@@H](O)[C@@H](C)[C@@H](O)C[C@@H]1CC[C@@](C)([C@H]2CC[C@@](C)([C@@H](C)O)O2)O1 | 26.7%[59 µM] | x | x | x | 1.8% | x
C=CCc1cc(OC)c2c(c1OC)OCO2 | x | x | x | x | 8.1% | x
Clc1cccc(CNCCc2c[nH]c3ccccc23)c1 | 10.9%[2.33 µM] | x | u | 7.08µM* | 5.0% | 50.1µM*
CC(=O)Nc1ccc(NC(=O)Oc2ccccc2)cc1 | u | -1.3% | 9.3% | -13.2% | 11.7% | -20.7%
Cc1ccc(N2C(=O)NC(=O)/C(=C\c3ccoc3)C2=O)cc1 | 44.7µM* | u | 16.3% | -18.2% | u | u
c1cc2c(cc1CCNC1C3CC4CC(C3)CC1C4)OCO2 (stereo unspecified) | 25.1µM* | -2.1% | -21.6% | 3.98µM* | -5.4% | u
Cc1c(N=Nc2c(O)[nH]c(=O)[nH]c2=O)c(=O)n(-c2ccccc2)n1C | u | -23.0% | 67.1% | 12.6µM* | 44.7µM* | 3.16µM*
NCC1OC(O[C@H]2[C@H](O)[C@@H](OC3C(O)C(N)CC(N)C3OC3OC(CO)C(O)C(O)C3N)O[C@@H]2CO)C(N)C(O)C1O (stereo partly specified) | 5.97µM* | x | x | x | x | x
CCOc1ccccc1N=C1SCCCN1C | 5.01µM* | -2.8% | 30.7% | 79.4µM* | -12.4% | 3.4%
Cc1ccc(NC(=O)CSc2nc(-c3ccco3)cc(C(F)(F)F)n2)c(C)c1 | 15.5%[59 µM] | x | 42.4% | 4.5% | x | 1.2%
Cc1cccc(C(=O)NC(Oc2ccccc2)C(Cl)(Cl)Cl)c1 (stereo unspecified) | 3.5%[59 µM] | 6.6% | -0.1% | 39.8µM* | 16.5% | 10.3%
COc1ccc(N2C(=O)/C(=C/c3cc(C)n(-c4ccc(C)cn4)c3C)C(=O)NC2=S)c(OC)c1 | 31.6µM* | u | -12.2% | 39.8µM* | 35.5µM* | u
SMILES | G9a block | L3MBTL1 inh | HP1b binding inh | JMJD2A Tudor inh | Sfp inh | BAZ2B inh
O=c1[nH]c(=O)n(Cc2ccco2)c(O)c1C=NCc1cccs1 | -36.8%[59 µM] | x | -1.0% | -22.8% | 50.1µM* | u
Cc1ccc2c(c1)CC1(CN2C)C(=O)NC(=O)N(c2ccccc2C)C1=O (stereo unspecified) | 10µM* | -0.3% | 34.0% | -4.7%[57.1 µM] | -8.8% | -4.5%
CCCN1CCC[C@@H]2Cc3[nH]ncc3C[C@H]21 | 25.1µM*! | x | 7.9% | -23.0% | -2.0% | x
CC[C@@H](CO)NC(=O)[C@H]1C=C2c3cccc4c3c(cn4C)C[C@H]2N(C)C1 | 34.7%[12.7 µM] | x | x | x | 56.2µM* | x
CCCCc1ccc(NC(=O)c2ccc3c(c2)CCN3S(=O)(=O)CC)cc1 | u | x | -0.9% | u | x | u
O=C1CC2OCC=C3CN4CCC56c7ccccc7N1C5[C@H]2[C@H]3C[C@H]46 (stereo partly specified) (tested in a mixture with another compound) | -33.9%[12.7 µM] | x | x | x | 21.6% | x
O=C1NC(=O)C(=C/C=C/c2coc3ccc(Br)cc3c2=O)C(=O)N1 | 8.91µM* | -27.3% | x | x | -14.3% | -34.4%
Cc1c(N=Cc2c(O)n(C)c(=O)[nH]c2=O)c(=O)n(-c2ccccc2)n1C | 1.5% | -3.1% | 24.6% | -20.4% | 11.7% | -0.8%
Cc1cc(C=C2C(=O)N(C)C(=O)N(C)C2=O)c(C)n1-c1ccccc1 | 7.94µM* | x | 64.7% | -5.2% | -3.2% | -7.8%
CCOP(=O)(OCC)c1nc(-c2ccc(F)cc2)oc1NCc1ccccc1 | 28.9%[12.7 µM] | -6.3% | -7.1% | -12.3% | 5.5% | u
[Li+] | 5.8%[59 µM] | x | x | x | x | x
Cc1ccccc1NC(=O)Oc1cccc(OC(=O)c2ccccc2)c1 | 26.0% | x | 61.8% | -11.3% | 11.7% | -1.8%
CC(CNC(=O)c1ccc(CSc2nc3ccncc3n2Cc2ccc(F)cc2)cc1)c1ccccc1 (stereo unspecified) | u | x | 30.8% | -23.3% | x | -8.5%
COc1ccccc1NC(=O)N(Cc1ccc2c(c1)OCO2)C1CCN(Cc2ccccc2)CC1 | u | x | -4.0% | u | x | u
CC(C)(C)c1ccc(C(=O)Nc2ccc3nc(SCC(=O)N4CCCC4)sc3c2)cc1 | 4.9%[59 µM] | x | 45.1% | -21.2% | x | -8.8%
CCCN(CCC)[C@@H]1CCc2c(OC)cccc2[C@@H]1C | 15.0%[59 µM] | x | x | x | 5.6% | x
CC(C)CN1CC[C@@]2(CCCN(C(=O)c3ccncc3)C2)C1 | 7.7%[12.7 µM] | x | x | x | -3.0% | x
COc1cc(CN2CCc3nc(N4CCN(c5ncccn5)CC4)ncc3C2)cc(OC)c1OC | u | x | -14.4% | 50.1µM* | x | 44.7µM*
